28 molecules from PubChem BioAssay (Tox21) can be followed below.

“And” between values parts separate entries of the source, which are not always exact repeats. Equal entries are not always repeated. Records with an inconclusive call do not appear. Unmarked numbers belong to inactive results. The source made the active and inactive calls. The call rests on the fitted dose curve; in most records, active means well fitted curve in the direction sought with a large enough effect in the repeat runs; inconclusive means weak or mixed curves; inactive means no such curve, though single readings can be large; an effect the other way counts as inactive or inconclusive.

Test [1] deals with Cytochrome P450 2D6 (Homo sapiens) (UniProt P10635). Put plainly: Cytochrome P450 Family 2 Subfamily D Member 6 (CYP2D6) small molecule antagonists: luciferase reporter qHTS assay (AID 1671196). Further: nearly all actives have a fitted effect of over 50% in size. Further: potency means the concentration at half of the fitted maximal effect. On activity change, negative = inhibition: series mostly up to about 120 µM. The method, boiled down: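 Inhibition of CYP2D6 was gauged by loss of luminescence, since light produced tracks the luciferin generated from a proluciferin substrate. A 10 min room-temperature preincubation preceded 1 h NADPH-supported turnover.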
Chain of Cytochrome P450 2D6 (Homo sapiens) (P10635 whole entry, looked up): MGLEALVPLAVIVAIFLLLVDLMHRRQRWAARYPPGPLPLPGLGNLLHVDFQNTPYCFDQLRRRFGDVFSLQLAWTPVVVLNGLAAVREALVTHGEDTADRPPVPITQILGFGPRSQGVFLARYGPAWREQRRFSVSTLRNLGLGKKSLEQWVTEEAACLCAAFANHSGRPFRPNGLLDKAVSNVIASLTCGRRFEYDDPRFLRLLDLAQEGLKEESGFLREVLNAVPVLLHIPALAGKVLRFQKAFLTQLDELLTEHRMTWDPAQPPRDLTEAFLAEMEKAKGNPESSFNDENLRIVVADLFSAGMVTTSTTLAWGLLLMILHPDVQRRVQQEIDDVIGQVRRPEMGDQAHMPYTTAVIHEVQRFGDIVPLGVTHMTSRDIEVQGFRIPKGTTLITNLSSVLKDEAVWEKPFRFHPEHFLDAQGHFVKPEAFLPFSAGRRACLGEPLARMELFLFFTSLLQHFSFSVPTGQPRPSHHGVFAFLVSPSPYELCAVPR

Test [2] addresses Cytochrome P450 2C19 (Homo sapiens) (UniProt P33261). Put plainly: Cytochrome P450 Family 2 Subfamily C Member 19 (CYP2C19) small molecule antagonists: luciferase reporter qHTS assay (AID 1671197). Further: nearly all actives have a fitted effect of over 65% in size. Further: potency means the concentration at half of the fitted maximal effect. On activity change, negative = inhibition: series mostly up to about 120 µM. The method, boiled down: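 Inhibition of CYP2C19 was scored from loss of luminescence in a P450-Glo proluciferin substrate assay, NADPH-started and run 1 h at 37C, with ketoconazole as positive control.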

In test [3] the target is Cytochrome P450 2C9 (Homo sapiens) (UniProt P11712). Put plainly: Cytochrome P450 Family 2 Subfamily C Member 9 (CYP2C9) small molecule antagonists: luciferase reporter qHTS assay (AID 1671198). Further: nearly all actives have a fitted effect of over 50% in size. Further: potency means the concentration at half of the fitted maximal effect. On activity change, negative = inhibition: series mostly up to about 120 µM. The method, boiled down: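 Enzyme-substrate mix preincubated with compound 10 min at room temperature; reaction started with NADPH regeneration solution, 1 h 37C. Luminescent luciferin product read after 20 min detection reagent.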
Chain of Cytochrome P450 2C9 (Homo sapiens) (P11712 whole entry, looked up): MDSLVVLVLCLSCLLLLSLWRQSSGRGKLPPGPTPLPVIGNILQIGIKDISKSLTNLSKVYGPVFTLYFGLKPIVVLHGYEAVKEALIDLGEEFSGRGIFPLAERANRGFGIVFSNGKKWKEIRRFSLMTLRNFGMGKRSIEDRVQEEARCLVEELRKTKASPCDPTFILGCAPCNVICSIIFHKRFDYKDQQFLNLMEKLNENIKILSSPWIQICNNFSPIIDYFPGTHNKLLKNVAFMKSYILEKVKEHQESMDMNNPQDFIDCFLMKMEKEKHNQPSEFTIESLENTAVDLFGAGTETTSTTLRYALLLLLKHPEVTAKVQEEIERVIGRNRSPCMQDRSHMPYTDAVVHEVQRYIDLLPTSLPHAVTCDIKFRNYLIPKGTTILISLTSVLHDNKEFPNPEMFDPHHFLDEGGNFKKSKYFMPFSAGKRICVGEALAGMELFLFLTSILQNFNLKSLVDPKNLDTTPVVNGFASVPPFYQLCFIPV

Test [4] concerns the target Cytochrome P450 1A2 (Homo sapiens) (UniProt P05177). In words: Cytochrome P450 Family 1 Subfamily A Member 2 (CYP1A2) small molecule antagonists: luciferase reporter qHTS assay (AID 1671199). Further: nearly all actives have a fitted effect of over 50% in size. Further: potency means the concentration at half of the fitted maximal effect. On activity change, negative = inhibition: series mostly up to about 120 µM. The gist of the method:
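Signal from luciferin formed by CYP1A2 from a proluciferin substrate is read as luminescence, expressed in relative luminescence units. Compounds sit with enzyme 10 min, NADPH-driven reaction runs 1 h, all at room temperature.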

Test [5] deals with Voltage-gated inwardly rectifying potassium channel KCNH2 (Homo sapiens) (UniProt Q12809). In words: Human Ether-a-go-go-Related Gene (hERG) channel small molecule antagonists: fluorescence cell-based qHTS assay (AID 1671200).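 Further: hERG-expressing U2OS cells given a thallium stimulus after FluxOR II dye loading; series mostly up to about 77 µM; nearly all actives have a fitted effect of over 50% in size.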 The method, boiled down: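 hERG-U2OS cells plated overnight at 37 C, loaded with FluxOR II dye 1 h at RT in dark; after 10 min, thallium stimulus added. Fluorescence (480/540 nm) read kinetically for 2 min at 1 s intervals.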
Chain of Voltage-gated inwardly rectifying potassium channel KCNH2 (Homo sapiens) (Q12809 whole entry, looked up): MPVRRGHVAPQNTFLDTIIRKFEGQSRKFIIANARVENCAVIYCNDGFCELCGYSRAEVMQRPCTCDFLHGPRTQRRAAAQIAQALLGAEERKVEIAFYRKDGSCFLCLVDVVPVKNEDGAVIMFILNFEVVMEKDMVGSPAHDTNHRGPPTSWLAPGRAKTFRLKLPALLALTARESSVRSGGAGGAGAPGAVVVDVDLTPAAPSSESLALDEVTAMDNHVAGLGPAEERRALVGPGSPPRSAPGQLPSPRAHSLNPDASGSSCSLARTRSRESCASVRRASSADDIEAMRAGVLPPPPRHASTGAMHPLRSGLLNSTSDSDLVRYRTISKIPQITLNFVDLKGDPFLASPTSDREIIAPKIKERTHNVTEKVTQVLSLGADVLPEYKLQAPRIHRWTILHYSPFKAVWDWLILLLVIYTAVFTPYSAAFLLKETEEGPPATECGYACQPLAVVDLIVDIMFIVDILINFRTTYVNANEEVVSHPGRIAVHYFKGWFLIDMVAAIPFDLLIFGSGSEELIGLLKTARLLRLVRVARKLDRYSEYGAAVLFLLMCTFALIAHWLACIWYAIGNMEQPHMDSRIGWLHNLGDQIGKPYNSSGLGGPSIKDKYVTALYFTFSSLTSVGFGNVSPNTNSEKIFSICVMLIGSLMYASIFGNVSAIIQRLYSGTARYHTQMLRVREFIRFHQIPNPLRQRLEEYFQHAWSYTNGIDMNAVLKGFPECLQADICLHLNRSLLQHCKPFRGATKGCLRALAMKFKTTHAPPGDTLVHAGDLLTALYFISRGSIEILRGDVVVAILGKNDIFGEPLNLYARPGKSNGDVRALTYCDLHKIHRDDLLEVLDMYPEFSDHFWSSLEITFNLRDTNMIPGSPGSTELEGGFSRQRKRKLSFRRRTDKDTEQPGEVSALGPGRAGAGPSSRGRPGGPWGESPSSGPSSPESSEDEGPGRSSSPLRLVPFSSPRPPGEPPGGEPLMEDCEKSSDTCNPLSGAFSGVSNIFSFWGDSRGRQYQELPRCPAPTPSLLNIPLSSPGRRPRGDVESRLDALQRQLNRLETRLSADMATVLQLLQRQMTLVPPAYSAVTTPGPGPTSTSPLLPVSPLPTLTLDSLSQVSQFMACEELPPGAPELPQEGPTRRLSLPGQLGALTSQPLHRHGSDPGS

Test [6] deals with Cytochrome P450 3A4 (Homo sapiens) (UniProt P08684). In words: Cytochrome P450 Family 3 Subfamily A Member 4 (CYP3A4) small molecule antagonists: luciferase reporter qHTS assay (AID 1671201). The gist of the method:
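P450-Glo CYP3A4 luminescent assay: compounds preincubated 10 min at room temperature with enzyme and proluciferin substrate, NADPH regeneration added, 1 h room-temperature reaction, stopped with luciferin detection reagent; luminescence read after 20 min. Ketoconazole positive control.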
On the % scale 0 is the no-effect control and ±100 the full control effect.

Chain of Cytochrome P450 3A4 (Homo sapiens) (P08684 whole entry, looked up): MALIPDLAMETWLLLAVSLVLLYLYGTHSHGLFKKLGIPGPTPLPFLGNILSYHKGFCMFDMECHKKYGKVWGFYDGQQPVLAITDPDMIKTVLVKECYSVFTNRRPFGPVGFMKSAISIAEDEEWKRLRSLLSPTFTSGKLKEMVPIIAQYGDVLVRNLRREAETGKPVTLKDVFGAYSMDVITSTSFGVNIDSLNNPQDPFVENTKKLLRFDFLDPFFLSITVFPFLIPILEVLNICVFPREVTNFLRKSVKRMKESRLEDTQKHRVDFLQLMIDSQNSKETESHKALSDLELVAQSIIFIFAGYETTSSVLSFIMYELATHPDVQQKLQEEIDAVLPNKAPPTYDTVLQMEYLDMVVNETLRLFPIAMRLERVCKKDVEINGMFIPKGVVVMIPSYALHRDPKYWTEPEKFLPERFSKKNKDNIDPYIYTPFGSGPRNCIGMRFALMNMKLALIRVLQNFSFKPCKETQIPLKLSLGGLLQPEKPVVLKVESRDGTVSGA
Chain of Cytochrome P450 1A2 (Homo sapiens) (P05177 whole entry, looked up): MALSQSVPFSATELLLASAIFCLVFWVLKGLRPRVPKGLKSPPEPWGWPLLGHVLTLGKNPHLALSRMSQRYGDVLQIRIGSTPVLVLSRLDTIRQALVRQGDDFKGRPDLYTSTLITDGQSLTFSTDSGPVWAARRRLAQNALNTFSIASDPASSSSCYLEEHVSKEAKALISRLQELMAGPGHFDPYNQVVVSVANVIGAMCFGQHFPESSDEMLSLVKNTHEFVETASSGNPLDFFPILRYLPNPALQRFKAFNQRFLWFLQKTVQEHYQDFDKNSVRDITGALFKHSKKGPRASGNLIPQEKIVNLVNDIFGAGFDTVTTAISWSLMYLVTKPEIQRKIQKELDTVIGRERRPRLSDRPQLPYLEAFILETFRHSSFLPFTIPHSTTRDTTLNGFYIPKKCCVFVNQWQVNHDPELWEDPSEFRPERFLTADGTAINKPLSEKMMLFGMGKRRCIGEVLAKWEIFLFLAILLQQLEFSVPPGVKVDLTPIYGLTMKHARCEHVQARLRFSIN
Chain of Cytochrome P450 2C19 (Homo sapiens) (P33261 whole entry, looked up): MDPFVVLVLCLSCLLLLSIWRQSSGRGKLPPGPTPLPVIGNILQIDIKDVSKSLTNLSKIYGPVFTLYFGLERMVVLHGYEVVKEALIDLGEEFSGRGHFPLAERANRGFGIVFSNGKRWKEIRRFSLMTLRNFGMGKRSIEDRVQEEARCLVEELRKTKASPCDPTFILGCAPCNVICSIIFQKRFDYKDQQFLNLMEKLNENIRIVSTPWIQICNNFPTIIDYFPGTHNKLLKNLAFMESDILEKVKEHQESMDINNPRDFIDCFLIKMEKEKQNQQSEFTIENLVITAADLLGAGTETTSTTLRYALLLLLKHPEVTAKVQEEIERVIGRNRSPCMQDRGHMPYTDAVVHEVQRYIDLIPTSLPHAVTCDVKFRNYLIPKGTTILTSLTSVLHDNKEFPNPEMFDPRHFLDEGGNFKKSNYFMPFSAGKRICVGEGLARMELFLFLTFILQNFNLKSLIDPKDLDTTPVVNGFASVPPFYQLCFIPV

With `CC1(C)C(O)C(C)(C)C1O` (stereo not drawn), the Potency entry in test [1], in test [2], in test [3], in test [4], in test [5] and in test [6] was “inactive” throughout.
In the case of `Cc1cccc(C)c1NC(=O)C(C)N` (stereo not drawn), the Potency result in test [1], in test [2], in test [3], in test [4], in test [5] and in test [6] was “inactive” in each case.
In the case of `Cc1cc2c(cc1S(N)(=O)=O)S(=O)(=O)CCC2`, the Potency entry in test [1], in test [2], in test [3], in test [4], in test [5] and in test [6] was “inactive” each time.
As for `CCc1nccnc1CC`, the activity change, negative = inhibition is -14% [at 23.6 µM] in test [1], 2.92% [at 23.6 µM] in test [3], -2.32% [at 15.8 µM] in test [5] and 8.66% [at 23.6 µM] in test [6]. Besides, the Potency entry in test [2] and in test [4] was “inactive” each time.
On to `COc1nc(N)nc2c1ncn2[C@@H]1O[C@H](CO)[C@@H](O)[C@@H]1O`, for which the Potency result in test [1], in test [2], in test [3], in test [5] and in test [6] was “inactive” throughout. Also, the Potency in test [4] was 24.5 µM (active).
As for `NCCCNCCSP(=O)(O)O`, the activity change, negative = inhibition is -0.545% [at 10.5 µM] in test [1]; -2.49% [at 10.5 µM] in test [2]; 10.3% [at 10.5 µM] in test [3]; -21.8% [at 10.5 µM] in test [4]; -1.01% [at 6.97 µM] in test [5]; 5.88% [at 10.5 µM] in test [6].
`O=S(O)CO`: the Potency entry in test [1], in test [2], in test [3], in test [4], in test [5] and in test [6] was “inactive” each time.
`N[C@H](C(=O)O)c1ccc(O)cc1`: the activity change, negative = inhibition is -10.2% [at 23.6 µM] in test [1], -0.95% [at 23.6 µM] in test [3], 1.26% [at 15.8 µM] in test [5] and -17% [at 23.6 µM] in test [6]. Also, the Potency entry in test [2] and in test [4] was “inactive” throughout.
For `CC(=O)N(CC(O)CO)c1c(I)c(C(=O)NCCO)c(I)c(C(=O)NCC(O)CO)c1I` (stereo not drawn), the Potency result in test [1], in test [2], in test [3], in test [4], in test [5] and in test [6] was “inactive” throughout.
For `ClC(Cl)(Br)Br`, in test [1], the Potency is 39.2 µM (active). Also, the Potency result in test [2], in test [3], in test [4], in test [5] and in test [6] was “inactive” each time.
For the molecule `CCCCCOC(=O)CCCCC`, the Potency result in test [1], in test [2], in test [3], in test [4], in test [5] and in test [6] was “inactive” each time.
Take `C[C@H]1C[C@@H](O)CC(C)(C)C1`: the Potency result in test [1], in test [2], in test [3], in test [4], in test [5] and in test [6] was “inactive” in each case.
Take `NC(=O)Nc1ccccc1`: the Potency result in test [1], in test [2], in test [3], in test [4], in test [5] and in test [6] was “inactive” in each case.
As for `Nc1nc2c(ncn2COC(CO)CO)c(=O)[nH]1`, the Potency result in test [1], in test [2], in test [3], in test [4], in test [5] and in test [6] was “inactive” each time.
With `O=C(O)CN(CCOCCOCCN(CC(=O)O)CC(=O)O)CC(=O)O`, the activity change, negative = inhibition in test [1] was -9.59% [at 0.435 µM]; in test [2], -11.6% [at 0.435 µM]; in test [3] it was 4.56% [at 0.435 µM]; in test [4], -6.73% [at 0.435 µM]; in test [5], 0.825% [at 0.29 µM]; in test [6] it was 0.649% [at 0.435 µM].
For `CCCCCCCCCCCCCCCCC`, the Potency result in test [1], in test [2], in test [3], in test [5] and in test [6] was “inactive” in each case. Also, in test [4], the Potency is 12.6 µM (active).
In the case of `CC(NC(CCc1ccccc1)C(=O)O)C(=O)N1C(=O)N(C)CC1C(=O)O` (stereo not drawn), the Potency entry in test [1], in test [2], in test [3], in test [4], in test [5] and in test [6] was “inactive” each time.
As to `CCOC(C)(C)C`, the Potency entry in test [1], in test [2], in test [3], in test [4], in test [5] and in test [6] was “inactive” in each case.
In the case of `NS(=O)(=O)c1ccc(C(=O)O)cc1`, the Potency entry in test [1], in test [2], in test [3], in test [4], in test [5] and in test [6] was “inactive” in each case.
Take `CN1CCCC1`: the Potency result in test [1], in test [2], in test [3], in test [4], in test [5] and in test [6] was “inactive” in each case.
For `CCSC(=O)N(CC(C)C)CC(C)C`, the Potency entry in test [1], in test [2], in test [3], in test [4], in test [5] and in test [6] was “inactive” throughout.
As for `CN1CCN(c2cc3c(cc2F)c(=O)c(C(=O)O)cn3-c2ccc(F)cc2)CC1`, the Potency entry in test [1], in test [2], in test [3], in test [4], in test [5] and in test [6] was “inactive” each time.
With `NS(=O)(=O)c1cc(C(=O)O)cc(N2CCCC2)c1Oc1ccccc1`, the Potency result in test [1], in test [2], in test [3], in test [4], in test [5] and in test [6] was “inactive” in each case.
In the case of `FC1(F)C(F)(F)C(F)(F)C2(F)C(F)(F)C(F)(F)C(F)(F)C(F)(F)C2(F)C1(F)F` (stereo not drawn), the Potency result in test [1], in test [2], in test [3], in test [4], in test [5] and in test [6] was “inactive” throughout.
Consider `C1OCOCO1`, for which the Potency result in test [1], in test [2], in test [3], in test [4], in test [5] and in test [6] was “inactive” throughout.
Regarding `O=c1cc(-c2ccccc2)oc2ccccc12`, the Potency result in test [1], in test [5] and in test [6] was “inactive” throughout. The Potency was 31.7 µM (active) and 7.92 µM (active) in test [2]; 17.8 µM (active) and 15.4 µM (active) in test [3]; 317 nM (active) and 477 nM (active) in test [4].
For the molecule `O=C(O)CCCc1ccccc1`, the Potency entry in test [1], in test [2], in test [3], in test [4], in test [5] and in test [6] was “inactive” each time.
For `CN1CC(=O)NC1=N`, the Potency entry in test [1], in test [2], in test [3], in test [4], in test [5] and in test [6] was “inactive” throughout.
